In PMC4242493, “Sequence specificity incompletely defines the genome-wide occupancy of Myc”:
The full ranking holds about 33,000 sequences; the median of “normalized occupancy” is about 0.075, and the highest 2% start at about 0.095. Many of the other results were omitted from the sample, so the highest values are more common in it than they were.

molecular target: MaxL homodimer (Homo sapiens, UniProt P61244 1-160); assay: universal protein-binding microarray (PBM); PBS-based mixture, 10 nM His-tagged protein dimer, 2% milk, 200 ng/uL BSA, 50 ng/uL salmon testes DNA, 0.02% TX-100; detection with Alexa 488 anti-His antibody;; high values mean tight binding; conditions: protein: recombinant; tags: C-terminal His-tag (pET21a); chain copies: 2; dsDNA, one strand shown
How it was run: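 Agilent 4 x 44 K arrays carrying the 'all 10-mer' universal design were incubated with His-tagged protein dimer at 10 nM. Protein that bound was tagged using fluorophore-conjugated anti-His antibody at 10 ng/μL, and a GenePix 4400A scanned the arrays to give an intensity for every 8-mer. Each binding occupancy value expresses an intensity relative to the top-ranked intensity.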

MaxL homodimer, sequence (P61244 whole entry): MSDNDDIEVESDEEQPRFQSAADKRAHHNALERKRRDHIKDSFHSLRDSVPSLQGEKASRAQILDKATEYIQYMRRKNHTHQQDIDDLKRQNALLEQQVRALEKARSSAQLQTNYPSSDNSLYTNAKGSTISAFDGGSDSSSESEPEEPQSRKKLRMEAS

Row | Sequence | binding signal [normalized occupancy]
1 | CCGTTCTC | 0.0814
2 | ACAAACCT | 0.0779
3 | GAGCATGA | 0.0963
4 | CTCGTGGC | 0.119
5 | GCGTGGAA | 0.106
6 | GAACGTGC | 0.0931
7 | AGTCATGA | 0.0829
8 | CACGTGCA | 0.588
9 | CTATATGC | 0.0831
10 | CGCCATGA | 0.0842
11 | AAACGTAC | 0.074
12 | AACGCCCG | 0.0749
13 | CACGTGTA | 0.536
14 | AACCCATA | 0.0815
15 | ACATATCC | 0.0835
16 | CGAAATAC | 0.0768
17 | CCTGGGAC | 0.0732
18 | CCGCATAA | 0.0821
19 | TAAGTACA | 0.0831
20 | ACGCCATG | 0.102
21 | AATGCAGA | 0.0752
22 | CATGGGAA | 0.0896
23 | TCATGCAA | 0.0829
24 | GTAGTTGA | 0.0738
25 | CACGCGTC | 0.119

Row | Sequence | binding signal [normalized occupancy]
26 | CCGTGGCA | 0.077
27 | AACACGCG | 0.12
28 | CAAGAGGG | 0.0744
29 | ATTATGTA | 0.0828
30 | GATCCGCA | 0.0769
31 | CATAAATC | 0.0857
32 | AACGCTGA | 0.0816
33 | GCGTACAA | 0.0756
34 | CCGATAAA | 0.0723
35 | AACGTTGC | 0.0766
36 | ATGGGTAG | 0.0856
37 | ACATGGAG | 0.0868
38 | AACCCGAG | 0.0727
39 | CACACGTC | 0.0858
40 | AGGTGGAT | 0.08
41 | CCACGCGC | 0.157
42 | ACGTGATG | 0.103
43 | CGTAGCAG | 0.0734
44 | CATATGGC | 0.0994
45 | AGGAATTG | 0.0797
46 | CAAATGTA | 0.0834
47 | GGGACCAC | 0.078
48 | AATGTGAT | 0.101
49 | CAACGAGA | 0.0767
50 | AACGCGAA | 0.0761

Row | Sequence | binding signal [normalized occupancy]
51 | ACATGGCA | 0.0904
52 | ACACGATG | 0.0969
53 | AATATGAC | 0.0855
54 | AATGCTCA | 0.0829
55 | ACCATGCA | 0.0972
56 | CCGACGAC | 0.0752
57 | AGTGTATC | 0.0882
58 | GCGACTCA | 0.0767
59 | AGCGTGGA | 0.106
60 | CGATTGCA | 0.0745
61 | AAACGTTG | 0.0765
62 | CTACACGC | 0.0967
63 | CATGTGCA | 0.149
64 | ATACTGGC | 0.0812
65 | CACGTTTA | 0.0986
66 | CCCGTGGA | 0.0823
67 | ACAACACC | 0.0812
68 | ATTGCGAA | 0.074
69 | CTACTTGA | 0.0752
70 | AAACCACA | 0.0814
71 | TATGCGGA | 0.0786
72 | AATGTTCC | 0.0722
73 | CTGCATGA | 0.083
74 | GGTGCACA | 0.078
75 | CGTGGTAG | 0.089

Row | Sequence | binding signal [normalized occupancy]
76 | ACCATGGA | 0.0861
77 | CGCGCTTC | 0.0753
78 | CCACATGA | 0.134
79 | CAATCACC | 0.0797
80 | AGCATCTC | 0.0746
81 | ATCGCCAG | 0.0753
82 | AATGCGGA | 0.0802
83 | AATGGTCA | 0.0816
84 | GAGAGCAC | 0.0743
85 | AATAACCC | 0.0806
86 | ACCGTAAC | 0.0752
87 | ACGCCATC | 0.0794
88 | ATATATGG | 0.0895
89 | CTGTGATA | 0.0741
90 | GGCGGTGA | 0.0725
91 | GGGTCTAC | 0.0725
92 | TCGCACGA | 0.0806
93 | GTGCCCTA | 0.0772
94 | TCACGCGA | 0.11
95 | GCCTACCC | 0.0797
96 | CCCCATTC | 0.0826
97 | AGAGGCAC | 0.0762
98 | CAAGCGCG | 0.0759
99 | ATCGTCGA | 0.0747
100 | TACGTGGA | 0.0878

Row | Sequence | binding signal [normalized occupancy]
101 | CGCTCACC | 0.0763
102 | GTTAACCA | 0.0793
103 | AAAAATGG | 0.078
104 | CTCATGAG | 0.0946
105 | CTGCGTGC | 0.0861
106 | CCACGTGG | 0.971
107 | AAATTGCA | 0.0733
108 | CACATGTA | 0.147
109 | CTAGGAGA | 0.0761
110 | ACTTGACA | 0.0819
111 | ACGCACGC | 0.109
112 | TGAGAGAA | 0.0879
113 | CAAACAGG | 0.0747
114 | AAGGTGCC | 0.0753
115 | AATGTGTA | 0.0864
116 | CGCATGAG | 0.0969
117 | AATCATGA | 0.0851
118 | CTTCTTTA | 0.075
119 | CAAGCGAA | 0.0755
120 | AGGCATTC | 0.0762
121 | GAGTGGAC | 0.0761
122 | CAAGGAAC | 0.079
123 | CAGCGTCA | 0.0719
124 | ACCATGTC | 0.0794
125 | GTGCGTGA | 0.0887

Row | Sequence | binding signal [normalized occupancy]
126 | ACGTGTCA | 0.0923
127 | AGGCGTCG | 0.0733
128 | TCAGGCAA | 0.0718
129 | ATACGAGA | 0.0785
130 | CATGCATA | 0.0989
131 | ATTAGTCA | 0.0775
132 | AACGCTTA | 0.0733
133 | GACAGAGA | 0.0724
134 | ACACATAA | 0.082
135 | CCACGTAG | 0.0817
136 | AGGTGGAA | 0.0722
137 | GAATTACC | 0.072
138 | ACGTGGGG | 0.0991
139 | ACGTGCCA | 0.115
140 | CCTGTGCG | 0.0733
141 | AGTGCGCC | 0.0735
142 | GCAATCAC | 0.0763
143 | TAGACACA | 0.0829
144 | AACACGTG | 0.706
145 | ACCCCCCA | 0.0865
146 | CCCACCCC | 0.0962
147 | AGGCGTGG | 0.098
148 | ATAGTCTG | 0.0754
149 | AGTGAAAG | 0.0743
150 | CAAAATTG | 0.0748

Row | Sequence | binding signal [normalized occupancy]
151 | CGGTAGCA | 0.0827
152 | AGATGCAC | 0.0867
153 | CGCGTGGC | 0.154
154 | GTCAAGGA | 0.0749
155 | AACACGCC | 0.0909
156 | ATGTGGGC | 0.0919
157 | GCTCCTAA | 0.0767
158 | AAACTATT | 0.0745
159 | GATGTTAC | 0.0818
160 | ATACAACA | 0.0788
161 | ACATGACC | 0.0952
162 | TTCTCAAA | 0.0808
163 | CCACGCCC | 0.0948
164 | ATGGACGG | 0.0788
165 | AGGGAGCA | 0.0728
166 | CAGTAAAC | 0.0746
167 | CGAATGCA | 0.0799
168 | AGCAATTC | 0.0722
169 | AGCTACAA | 0.0722
170 | CACCCATA | 0.0892
171 | ACATGATC | 0.101
172 | GGCATTTA | 0.0801
